# Paper PMC7862700, “An all-to-all approach to the identification of sequence-specific readers for epigenetic DNA modifications on cytosine”
# Experiments:
# Test in all cases: DAPPL (digital affinity profiling via proximity ligation, sequencing); 10 mM Tris-HCl pH 7.5, 50 mM NaCl, 1 mM DTT, 4% glycerol, room temperature, 30 min; GST-TFs on glutathione beads, 16-mer random dsDNA library, 0.1% formaldehyde crosslink after washing; high values mean tight binding
# Conditions in all cases: protein: recombinant; tags: N-terminal GST; dsDNA, one strand shown
# FLI1 = biological target: T1, FLI1 (Homo sapiens, UniProt Q01543 1-452)
# T1 sequence: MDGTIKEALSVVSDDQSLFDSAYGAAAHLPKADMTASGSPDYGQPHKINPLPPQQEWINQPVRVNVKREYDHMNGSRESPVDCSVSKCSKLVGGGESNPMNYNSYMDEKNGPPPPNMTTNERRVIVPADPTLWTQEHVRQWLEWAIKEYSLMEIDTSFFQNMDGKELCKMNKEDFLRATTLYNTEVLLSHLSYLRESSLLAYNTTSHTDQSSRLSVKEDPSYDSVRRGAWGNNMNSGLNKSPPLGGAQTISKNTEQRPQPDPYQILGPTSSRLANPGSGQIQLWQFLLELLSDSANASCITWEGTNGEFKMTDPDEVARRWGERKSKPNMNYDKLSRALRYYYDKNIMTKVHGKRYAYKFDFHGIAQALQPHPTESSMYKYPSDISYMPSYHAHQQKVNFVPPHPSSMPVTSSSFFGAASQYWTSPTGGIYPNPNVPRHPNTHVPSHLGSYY
# Summary of the method: (§1)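 Binding signal is each hexamer's read frequency for a factor divided by its frequency in the tag-only sample. The factors were GST-fused human transcription factors from yeast, captured on glutathione beads, DNA-barcoded and pooled with that sample. Pools were incubated with 200 nmole of a random double-stranded 16-mer DNA library in Tris/NaCl/DTT/glycerol buffer at room temperature for 30 min, then washed, crosslinked with 0.1% formaldehyde, proximity-ligated with BsaI/T4 ligase (1 h, 37 °C), PCR-amplified and sequenced on an Illumina NextSeq500.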
# ELK1 = biological target: T2, ELK1 (Homo sapiens, UniProt P19419 1-428)
# T2 sequence: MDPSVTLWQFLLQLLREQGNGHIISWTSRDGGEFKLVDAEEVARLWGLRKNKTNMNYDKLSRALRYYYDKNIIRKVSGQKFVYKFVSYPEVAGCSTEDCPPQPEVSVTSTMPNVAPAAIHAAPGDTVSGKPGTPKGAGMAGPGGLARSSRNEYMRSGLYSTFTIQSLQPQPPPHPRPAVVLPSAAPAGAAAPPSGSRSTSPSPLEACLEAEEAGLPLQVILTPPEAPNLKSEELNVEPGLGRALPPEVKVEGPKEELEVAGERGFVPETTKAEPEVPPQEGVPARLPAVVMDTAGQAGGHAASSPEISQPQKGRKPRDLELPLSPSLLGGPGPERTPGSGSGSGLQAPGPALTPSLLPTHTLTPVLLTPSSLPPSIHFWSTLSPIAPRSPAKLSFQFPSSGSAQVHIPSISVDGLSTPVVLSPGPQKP
# Summary of the method: as §1
# GABPA = biological target: T3, GABPA (Homo sapiens, UniProt Q06546 1-454)
# T3 sequence: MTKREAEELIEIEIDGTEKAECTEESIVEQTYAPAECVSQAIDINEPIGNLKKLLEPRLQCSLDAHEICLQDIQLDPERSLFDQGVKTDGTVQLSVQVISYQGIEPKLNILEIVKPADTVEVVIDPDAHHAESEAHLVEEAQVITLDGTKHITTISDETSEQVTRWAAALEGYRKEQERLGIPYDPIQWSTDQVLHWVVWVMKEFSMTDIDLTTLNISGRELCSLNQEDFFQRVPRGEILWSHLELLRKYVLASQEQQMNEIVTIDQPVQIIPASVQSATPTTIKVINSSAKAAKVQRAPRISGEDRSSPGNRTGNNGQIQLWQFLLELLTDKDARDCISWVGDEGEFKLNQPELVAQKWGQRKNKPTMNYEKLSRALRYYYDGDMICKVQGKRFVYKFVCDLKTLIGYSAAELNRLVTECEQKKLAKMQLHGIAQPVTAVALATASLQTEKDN
# Summary of the method: as §1
# ERG = biological target: T4, ERG (Homo sapiens, UniProt P11308 1-479)
# T4 sequence: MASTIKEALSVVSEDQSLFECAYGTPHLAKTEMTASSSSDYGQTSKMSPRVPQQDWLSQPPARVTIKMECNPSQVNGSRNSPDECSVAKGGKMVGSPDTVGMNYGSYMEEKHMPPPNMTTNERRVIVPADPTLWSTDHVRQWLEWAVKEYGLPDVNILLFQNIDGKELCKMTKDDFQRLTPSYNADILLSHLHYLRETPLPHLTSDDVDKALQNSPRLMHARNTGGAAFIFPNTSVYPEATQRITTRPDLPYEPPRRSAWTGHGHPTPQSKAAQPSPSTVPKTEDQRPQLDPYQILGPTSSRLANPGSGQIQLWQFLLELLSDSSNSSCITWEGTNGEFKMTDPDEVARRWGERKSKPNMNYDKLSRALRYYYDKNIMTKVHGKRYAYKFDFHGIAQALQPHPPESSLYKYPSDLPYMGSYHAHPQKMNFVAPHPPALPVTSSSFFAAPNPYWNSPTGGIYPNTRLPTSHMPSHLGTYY
# Summary of the method: as §1
# ELF1 = ELF1 (Homo sapiens, UniProt P32519 1-619)
# Summary of the method: as §1
# EHF = biological target: T5, EHF (Homo sapiens, UniProt Q9NZC4 1-300)
# T5 sequence: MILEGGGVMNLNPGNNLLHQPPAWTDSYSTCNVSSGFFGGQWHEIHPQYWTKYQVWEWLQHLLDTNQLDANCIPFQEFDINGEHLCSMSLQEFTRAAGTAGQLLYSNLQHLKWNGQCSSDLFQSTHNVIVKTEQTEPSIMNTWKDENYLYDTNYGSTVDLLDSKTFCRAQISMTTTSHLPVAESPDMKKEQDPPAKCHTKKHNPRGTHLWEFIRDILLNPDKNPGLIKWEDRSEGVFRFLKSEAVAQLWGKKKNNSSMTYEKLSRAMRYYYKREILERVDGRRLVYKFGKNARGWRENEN
# Summary of the method: as §1
# SPI1 = SPI1 (Homo sapiens, UniProt P17947 1-270)
# Summary of the method: as §1
# SPIB = SPIB (Homo sapiens, UniProt Q01892 1-262)
# Summary of the method: as §1
# FEV = biological target: T6, FEV (Homo sapiens, UniProt Q99581 1-238)
# T6 sequence: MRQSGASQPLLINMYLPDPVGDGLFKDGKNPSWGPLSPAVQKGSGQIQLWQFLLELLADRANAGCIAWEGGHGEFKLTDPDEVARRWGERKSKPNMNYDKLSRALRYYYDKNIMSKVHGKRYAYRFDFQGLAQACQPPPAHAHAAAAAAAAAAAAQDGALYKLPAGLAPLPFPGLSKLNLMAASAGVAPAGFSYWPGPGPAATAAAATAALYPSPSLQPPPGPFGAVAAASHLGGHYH
# Summary of the method: as §1
# ETV5 = ETV5 (Homo sapiens, UniProt P41161 1-510)
# Summary of the method: as §1
# Chain of ETV5 (P41161 whole entry): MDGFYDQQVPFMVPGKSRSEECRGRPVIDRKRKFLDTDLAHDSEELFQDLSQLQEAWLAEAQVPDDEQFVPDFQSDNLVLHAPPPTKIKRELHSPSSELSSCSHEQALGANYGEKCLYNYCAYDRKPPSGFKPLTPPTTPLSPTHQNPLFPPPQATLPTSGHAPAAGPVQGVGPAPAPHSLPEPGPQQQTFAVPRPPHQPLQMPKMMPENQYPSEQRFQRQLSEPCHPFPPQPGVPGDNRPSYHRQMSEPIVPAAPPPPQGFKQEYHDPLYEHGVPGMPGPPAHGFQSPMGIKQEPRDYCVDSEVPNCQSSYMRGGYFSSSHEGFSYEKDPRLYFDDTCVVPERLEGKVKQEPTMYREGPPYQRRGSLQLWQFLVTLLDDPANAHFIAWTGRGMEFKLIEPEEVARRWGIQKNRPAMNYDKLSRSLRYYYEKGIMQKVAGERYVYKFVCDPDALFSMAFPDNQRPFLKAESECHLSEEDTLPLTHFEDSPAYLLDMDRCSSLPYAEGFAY
# Chain of SPIB (Q01892 whole entry): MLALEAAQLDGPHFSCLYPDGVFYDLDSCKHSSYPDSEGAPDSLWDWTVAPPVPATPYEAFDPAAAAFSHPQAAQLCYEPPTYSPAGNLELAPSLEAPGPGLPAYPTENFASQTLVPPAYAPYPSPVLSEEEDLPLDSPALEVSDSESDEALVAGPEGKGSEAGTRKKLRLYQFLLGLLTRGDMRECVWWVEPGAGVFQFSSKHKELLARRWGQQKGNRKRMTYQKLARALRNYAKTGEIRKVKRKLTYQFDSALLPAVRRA
# Chain of ELF1 (P32519 whole entry): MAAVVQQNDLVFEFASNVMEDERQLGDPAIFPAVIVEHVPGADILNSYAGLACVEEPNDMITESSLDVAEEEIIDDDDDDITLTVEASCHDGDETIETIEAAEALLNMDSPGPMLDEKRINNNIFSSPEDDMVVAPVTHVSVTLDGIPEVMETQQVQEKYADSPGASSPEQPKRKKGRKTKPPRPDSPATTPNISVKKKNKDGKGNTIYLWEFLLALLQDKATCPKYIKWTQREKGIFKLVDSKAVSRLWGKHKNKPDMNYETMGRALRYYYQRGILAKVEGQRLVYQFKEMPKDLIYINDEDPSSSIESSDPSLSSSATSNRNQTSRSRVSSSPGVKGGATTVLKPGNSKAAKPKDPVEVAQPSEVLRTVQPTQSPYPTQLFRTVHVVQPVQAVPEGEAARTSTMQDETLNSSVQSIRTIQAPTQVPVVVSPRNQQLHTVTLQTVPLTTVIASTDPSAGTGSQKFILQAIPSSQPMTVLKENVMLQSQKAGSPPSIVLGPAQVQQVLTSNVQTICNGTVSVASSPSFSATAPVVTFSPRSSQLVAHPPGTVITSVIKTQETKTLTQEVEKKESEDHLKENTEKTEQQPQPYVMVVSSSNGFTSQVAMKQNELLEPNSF
sequence,measurement,setting,value
TGGCCG,binding signal,FLI1,"1.11 fold enrichment (6-mer frequency, TF over GST control)"
same,binding signal,ELK1,"1.19 fold enrichment (6-mer frequency, TF over GST control)"
same,binding signal,GABPA,"1.15 fold enrichment (6-mer frequency, TF over GST control)"
same,binding signal,ERG,"1.19 fold enrichment (6-mer frequency, TF over GST control)"
same,binding signal,ELF1,"1.08 fold enrichment (6-mer frequency, TF over GST control)"
same,binding signal,EHF,"1.02 fold enrichment (6-mer frequency, TF over GST control)"
same,binding signal,SPI1,"1.14 fold enrichment (6-mer frequency, TF over GST control)"
same,binding signal,SPIB,"1.17 fold enrichment (6-mer frequency, TF over GST control)"
same,binding signal,FEV,"1.22 fold enrichment (6-mer frequency, TF over GST control)"
same,binding signal,ETV5,"1.17 fold enrichment (6-mer frequency, TF over GST control)"
